In PubChem BioAssay (NCATS):
Results filed as inconclusive are left out. Calls of active or inactive are those of the source. The call rests on the fitted dose curve; in most records, active means well fitted inhibition curve with a large enough effect; inconclusive means small, poorly fitted or top-dose-only effect; inactive means flat fitted curve, though single readings scatter.

What was measured:
Assay in all cases: qHTS profiling for inhibitors of Plasmodium falciparum proliferation (AID 504749); further: nearly all actives have a fitted effect of over 60% in size
Details in all cases: P. falciparum in erythrocytes, SYBR Green DNA, 72 h; series mostly up to 28.7 µM
PAD = test system: PAD
Procedure, shortened: (§1)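 Parasite proliferation within erythrocytes, 72 h exposure. Endpoint: SYBR Green I fluorescence after overnight lysis at room temperature. Controls: 0.29 uM artemisinin, DMSO.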

PC15 = test system: PC15
Procedure, shortened: as §1

PC26 = test system: PC26
Procedure, shortened: as §1

PC49 = test system: PC49
Procedure, shortened: as §1

SC27B = test system: SC27B
Procedure, shortened: as §1

TAB109 = test system: TAB109
Procedure, shortened: as §1

TAB113 = test system: TAB113
Procedure, shortened: as §1

TAB165 = test system: TAB165
Procedure, shortened: as §1

W2 = test system: W2
Procedure, shortened: as §1

Measured: Potency

CC(=O)N=c1sc(S(N)(=O)=O)nn1C
inactive: all assays above

C(=C\c1ccncc1)/c1ccccc1
inactive: all assays above

O=C(OCc1ccccc1)c1cccnc1
not listed: W2
inactive: all other assays above

CC(C)c1ncc([N+](=O)[O-])n1C
inactive: all assays above

CC(C)[C@@H](N)C(=O)O
not listed: W2
inactive: all other assays above

CCN(CC)CCOc1ccccc1OC
not listed: W2
inactive: all other assays above

O=c1[nH]c(=O)n([C@H]2C[C@H](O)[C@@H](CO)O2)cc1/C=C/Br
inactive: all assays above

COC(=O)c1ccccc1O
not listed: W2
inactive: all other assays above

OCC(O)CO
inactive: all assays above

COc1ccc(C(=O)CCC(=O)O)c2ccccc12
inactive: all assays above

COc1ccc(C(=O)c2ccc(C)cc2)c(O)c1
inactive: all assays above

Cc1ncc(C[n+]2csc(CCOP(=O)(O)O)c2C)c(N)n1
inactive: all assays above

O=C(NNCNNC(=O)c1ccncc1)c1ccncc1
inactive: all assays above

CCN(CC)C(=S)S
not listed: W2
inactive: all other assays above

Nc1nc(=O)n([C@@H]2CS[C@H](CO)O2)cc1F
inactive: all assays above

COC(=O)CC[C@H](N)C(=O)O
inactive: all assays above

CCc1ncnc2cc(OC)c(OC)cc12
inactive: all assays above

O=[N+]([O-])c1c(Cl)cccc1-c1c[nH]cc1Cl
not listed: W2
inactive: all other assays above

c1ccc2ccccc2c1
inactive: all assays above

CC(=O)Nc1ccc(OC(C)=O)cc1
inactive: all assays above

NC(=S)NS(=O)(=O)c1ccc(N)cc1
inactive: all assays above

NC(=O)[C@H]1O[C@@H](O)[C@H](O)[C@@H](O)[C@@H]1O
inactive: all assays above

CS(=O)(=O)OCC(O)C(O)COS(C)(=O)=O (centres undefined)
not listed: W2
inactive: all other assays above

Cc1cc(-c2ccc(N=Nc3ccc4c(S(=O)(=O)O)cc(S(=O)(=O)O)c(N)c4c3O)c(C)c2)ccc1N=Nc1ccc2c(S(=O)(=O)O)cc(S(=O)(=O)O)c(N)c2c1O
inactive: all assays above
